AmpC inh detg – blocks E. coli AmpC beta-lactamase in detergent assay | AmpC hydrolysis of nitrocefin, absorbance 480 nm, 0.01% Triton | Potency, µM (top dose mostly 114 µM), actives largely listed as inhibitors | P00811 | 0.041% of 370,000 active; note: nearly all actives have a fitted effect of over 25% in size
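20 mM phosphate pH 7.0 + 0.01% (detergent screen) or 0.0001% Triton X-100; 5.3 nM AmpC reagent; cpd preinc 15 min RT; nitrocefin (800 uM stock) to start; A480 q20 s × 4 min; Activity was normalised to no-enzyme and no-compound control wells.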
Giardia FBPA inh-1 – inhibitors of Giardia lamblia fructose-1,6-bisphosphate aldolase | Potency, µM (doses to about 59.6 µM), usual class: inhibitors | purified Giardia FBPA | 0.71% of 290,000 active | A8B2U2; note: nearly all actives have a fitted effect of over 55% in size
Target sequence (A8B2U2 whole entry, looked up): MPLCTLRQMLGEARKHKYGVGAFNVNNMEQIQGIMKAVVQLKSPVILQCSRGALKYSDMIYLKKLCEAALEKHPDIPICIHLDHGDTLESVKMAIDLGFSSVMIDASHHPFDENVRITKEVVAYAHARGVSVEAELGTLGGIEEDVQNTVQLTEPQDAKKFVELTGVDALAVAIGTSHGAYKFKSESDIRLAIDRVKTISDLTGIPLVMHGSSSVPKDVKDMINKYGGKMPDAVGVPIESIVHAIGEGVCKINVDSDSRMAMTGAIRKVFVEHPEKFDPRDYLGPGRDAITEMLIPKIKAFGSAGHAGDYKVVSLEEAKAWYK
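Giardia FBPA (40 nM reagent) was preincubated 10 min at RT with compound (up to 57.5 uM final), then substrate plus GAPDH/TPI/NAD/arsenate coupling system with diaphorase/resazurin was added; resorufin fluorescence (525/598 nm) was read after 20 min.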
Sm TGR block – inhibitors of Schistosoma mansoni thioredoxin glutathione reductase; Q962Y6; purified TGR, DTNB reduction, TNB absorbance 405 nm; Potency, µM (highest dose often 114 µM), actives largely listed as inhibitors; 3% of 360,000 active; note: nearly all actives have a fitted effect of over 60% in size
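Kinetic colorimetric format: TGR-catalysed, NADPH-driven DTNB reduction monitored via TNB absorbance. Enzyme dispensed at 20 nM; compound exposure 15 min at room temperature before reaction start.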
RE007 growth inh – less growth of the S. pombe RE007 Vpr strain; S. pombe RE007 Vpr strain, BacTiter-Glo ATP luminescence, 24 h; Potency, µM (highest dose often 92.2 µM), hits mostly inhibitors; 0.21% of 360,000 active; AID 651644; active = well fitted falling curve with a large enough effect; inconclusive = small, poorly fitted or top-dose-only effect; inactive = no such curve, though single readings can be large or run the other way; note: nearly all actives have a fitted effect of over 50% in size
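Fission yeast RE007 carrying one integrated HIV-1 vpr copy, seeded at OD 0.01 in PMG+AL medium with 23 nL pinned compound. Grown 24 h at 30 degrees; viability read by BacTiter-Glo luminescence after 5 min.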
AmpC inh no detg – blocks E. coli AmpC beta-lactamase in detergent-free assay | P00811 | AmpC nitrocefin hydrolysis, absorbance 480 nm, 0.0001% Triton | Potency, µM (titrated, usually from 57.1 µM), hits mostly inhibitors | 0.52% of 330,000 active; note: nearly all actives have a fitted effect of over 20% in size
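AmpC (5.3 nM in the dispensed reagent) in 20 mM phosphate pH 7.0 with 0.01% (detergent screen) or 0.0001% Triton X-100 was preincubated with compounds for 15 min at room temperature. Nitrocefin was then added from an 800 uM solution, and hydrolysis was followed at 480 nm.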
Giardia growth – inhibitors of Giardia lamblia growth. 5% of 1,500 active. AID 2785. Giardia lamblia trophozoite growth inhibition. shares compounds with Giardia FBPA inh-1. Potency, µM (series often up to 57.5 µM), usual class: inhibitors;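 note: trophozoites exposed to compound for 48 h at 37 °C; nearly all actives have a fitted effect of over 70% in size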
Mammal cell tox – mammalian cytotoxicity of Giardia aldolase inhibitor hits. shares compounds with Giardia FBPA inh-1. mammalian cell viability counter-screen, qHTS. Potency, µM (highest dose often 57.5 µM), usual class: inhibitors. 4% of 1,500 active. AID 2786;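 note: Chinese hamster ovary cells used as mammalian cytotoxicity surrogate; viability measured as cellular ATP by luminescence; compound exposure lasted 48 h before reading; nearly all actives have a fitted effect of over 60% in size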
Giardia FBPA inh-2 – confirmation of Giardia fructose-bisphosphate aldolase inhibitors; 5% of 1,500 active; Potency, µM (highest dose often 57.5 µM), most hits filed as inhibitors; purified Giardia aldolase enzyme activity, qHTS; AID 2787; shares compounds with Giardia FBPA inh-1; note: nearly all actives have a fitted effect of over 45% in size
Rabbit FBPA inh – rabbit FBP aldolase inhibition by Giardia aldolase hits | Potency, µM (highest dose often 57.5 µM), usual class: inhibitors | shares compounds with Giardia FBPA inh-1 | 4% of 1,500 active | Rabbit muscle FBPA enzyme inhibition, selectivity counter-screen; note: nearly all actives have a fitted effect of over 60% in size
Target sequence (P00883 whole entry, looked up): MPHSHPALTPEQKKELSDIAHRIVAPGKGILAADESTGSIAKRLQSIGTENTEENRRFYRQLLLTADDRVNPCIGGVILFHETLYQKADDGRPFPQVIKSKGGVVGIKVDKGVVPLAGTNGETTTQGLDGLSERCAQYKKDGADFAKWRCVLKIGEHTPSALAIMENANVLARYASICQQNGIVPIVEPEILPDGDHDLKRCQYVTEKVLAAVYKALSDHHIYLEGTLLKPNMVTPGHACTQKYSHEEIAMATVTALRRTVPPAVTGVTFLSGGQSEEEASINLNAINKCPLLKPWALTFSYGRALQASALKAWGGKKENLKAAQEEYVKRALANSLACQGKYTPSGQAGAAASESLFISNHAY
GAPDH counter – counter-screen for Giardia aldolase inhibitors: GAPDH coupling enzyme; shares compounds with Giardia FBPA inh-1; 6% of 1,500 active; Potency, µM (highest dose often 57.5 µM), most hits filed as inhibitors; GAPDH coupling enzyme counterscreen, biochemical, qHTS; note: nearly all actives have a fitted effect of over 55% in size
A number is an active result; n = inactive; u = inconclusive; x = no result shown; [ ] = another dose, or the depositor's remark. In the library only some 3.4% were active in any assay of this set; here they are far more common. Unless noted, calls come from the whole dose curve; as a rule, active = well fitted curve in the direction sought with a large enough effect; inconclusive = small, poorly fitted or top-dose-only effect, or another doubt; inactive = no such curve, though single readings can be large; an effect the other way counts as inactive or inconclusive.

SMILES	AmpC inh detg	Giardia FBPA inh-1	Sm TGR block	RE007 growth inh	AmpC inh no detg	Giardia growth	Mammal cell tox	Giardia FBPA inh-2	Rabbit FBPA inh	GAPDH counter
CCN(CC)CC(=O)Nc1cc(N(C)C)nc2ccccc12	n	5.6µM	n	n	n	u	n	n	n	n
CCN(CC)c1ccc(C(=O)N2CCN(Cc3ccccc3)CC2)cc1	u	n	n	n	n	x	x	x	x	x
C/C(=N/Nc1nc(C)c(C)s1)c1cccc([N+](=O)[O-])c1	u	32µM	u	n	n	n[10.4 µM]	n	n	n	n
CCCCCC(=O)N1CCN(S(=O)(=O)c2ccc3c(c2)OCCO3)CC1	n	x	n	n	n	x	x	x	x	x
CCOC(=O)c1c(S(=O)(=O)Nc2ccccn2)c(C)n(C)c1C	u	n	n	n	n	x	x	x	x	x
CCNC(=S)N1CCN(Cc2ccccc2)CC1	n	u	n	n	n	x	x	x	x	x
COc1cccc(C(=O)N2CCN(Cc3ccccn3)CC2)c1	u	25µM	n	n	n	n	n	n	n	n
CC(C)(C)OC(=O)NCCCC1=CC2=CC(=O)C(C)(OC(=O)c3ccc(Cl)nc3)C(=O)C2=CO1 (centres undefined)	x	n	x	x	x	x	x	x	x	x
CCOC(=O)c1ccccc1NC(=O)c1nc2nccc(C)n2n1	n	n	n	n	n	x	x	x	x	x
COc1ccc(NC(=O)Nc2ccc(N3CCOCC3)c3nonc23)c(OC)c1	u	5µM	n	n	n	u	n	n	n	n
NC(N)=NS(=O)(=O)c1ccc(NC(=S)NC(=O)c2ccncc2)cc1	n	11µM	20µM	n	n	n[10.4 µM]	n	n	n	n
FC(F)(F)c1ccnc(NCc2ccc(Cl)cc2)n1	n	n	n	n	n	x	x	x	x	x
O=C(C=C1NCCN1)c1ccccc1	x	x	x	n	x	x	x	x	x	x
CC(C)c1ccc(S(=O)(=O)N2CCN(CC(=O)c3ccc(O)c(O)c3)CC2)cc1	u	13µM	25µM	x	n	n	u	u	n	n
CCC(=O)NC(c1ccc(Cl)cc1Cl)c1ccc2cccnc2c1O (centres undefined)	n	u	n	n	n	x	x	x	x	x
O=C(NCc1ccc(F)cc1)C1Cc2ccccc2CN1C(=O)c1ccco1 (centres undefined)	n	n	n	n	n	x	x	x	x	x
Cc1ccc(Cn2ccn(CC(=O)Nc3c(C)cc(C)cc3C)c(=O)c2=O)cc1	n	x	n	x	x	x	x	x	x	x
COc1ccccc1OCc1nn[nH]n1	u	32µM	n	n	n	u	n	n	n	n
O=C(Nc1nccs1)c1cn2ccccc2n1	n	14µM	n	n	n	u	20µM	n	n	n
COc1ccc(CN2CCNC(=O)C2CC(=O)NCC2CCOCC2)cc1C (centres undefined)	u	n	u	n	n	x	x	x	x	x
O=C(c1c[nH]c(=O)n(-c2ccccc2)c1=O)N1CCc2ccccc21	n	n	n	n	n	x	x	x	x	x
CN(C)c1ccc(C(=S)N2CCN(Cc3ccccc3)CC2)cc1	n	6.3µM	n	n	n	n	n	n	u	u
C[C@H](NC(=O)[C@@H]1CCCN1C(=O)[C@@H]1CCCN1C(=O)c1ccc(Cl)cc1)c1ccccc1	x	x	x	n	x	x	x	x	x	x
C=CCNC(=S)Nc1ccccc1-c1nnc2n1CCCCC2	n	13µM	n	n	n	n[10.4 µM]	n	n	n	n
O=C(O)CCCCCn1c(SCC(=O)c2ccc(O)c(O)c2)nc2ccsc2c1=O	n	4µM	n	n	n	n[10.4 µM]	n	n	n	n
SMILES	AmpC inh detg	Giardia FBPA inh-1	Sm TGR block	RE007 growth inh	AmpC inh no detg	Giardia growth	Mammal cell tox	Giardia FBPA inh-2	Rabbit FBPA inh	GAPDH counter
Cc1ccc(CN2CCN(Cc3ccco3)CC2)cc1	n	16µM	n	n	n	n	n	n	n	n
C=CCNC(=S)N/N=C(\C)c1cccnc1	n	16µM	u	n	n[2.29 µM]	n	n	n	n	n
CCOC(=O)C1CCN(C(=O)c2ccc(OC3CCN(C(=O)COC)CC3)cc2)CC1	n	n	n	n	n	x	x	x	x	x
Cc1ccc[n+](CC(=O)Nc2cccc([N+](=O)[O-])c2)c1	n	n	x	n	n	x	x	x	x	x
CCOC(=O)C1CCN(Cc2ccccn2)CC1	n	18µM	n	x	n	u	n	n	n	n
Cc1cccc(OCCSc2nc(N)cc(N)n2)c1	n	16µM	n	n	n	n	n	n	n	n
Cc1ccc(CN2CCCC(C(=O)N3CCCC3)C2)cc1 (centres undefined)	n	25µM	n	n	n	n[10.4 µM]	n	n	n	n
CC(C)N(CC#CCC(O)(c1ccccc1)c1ccccc1)CCO	n	16µM	n	n	n	n	n	n	n	n
CCCC(=O)NC(c1ccco1)c1cc([N+](=O)[O-])c2cccnc2c1O (centres undefined)	n	7.1µM	28µM	n	n	u	n	n	n	u
COc1cccc(-c2nc(CS(=O)(=O)CC(=O)NCCc3ccccc3)c(C)o2)c1	n	n	n	n	n	x	x	x	x	x
Cc1nnc(SCC2=C(C(=O)O)N3C(=O)C(NC(=O)c4cccc(F)c4F)C3SC2)s1 (centres undefined)	n	14µM	10µM	n	n	n[10.4 µM]	n	n	n	n
Cc1ccc(C)c(CN2C(=O)c3ccccc3S(=O)(=O)c3ccc(C(=O)Nc4cc(F)ccc4F)cc32)c1	n	x	n	x	x	x	x	x	x	x
Cc1cc(C)nc(N/N=C/c2sccc2C)n1	n	n	n	n	n[2.29 µM]	x	x	x	x	x
Cc1ccc(CN2CC[C@H]3C=CCc4cccc(c43)C2)cc1	n	x	n	n	n	x	x	x	x	x
COc1cc(Cl)ccc1NC(=S)N(CCN1CCOCC1)C1CCN(C(C)=O)CC1	n	18µM	n	n	n	n[10.4 µM]	n	n	n	n
CCN(Cc1nc2ccccc2c(=O)[nH]1)Cc1nc2ccsc2c(=O)[nH]1	n	0.79µM	n	n	n	n	n	n	n	u
NC(c1ccc(F)c(F)c1)c1nc(-c2cncnc2)cs1 (centres undefined)	x	x	x	n	x	x	x	x	x	x
O=C(COC(=O)c1nc(Cl)ccc1Cl)NCc1cccs1	n	x	n	n	n	x	x	x	x	x

Source: PubChem
